The text below walks through data of PubChem BioAssay (EPA / NIEHS).

Assay [1] is described as follows: ATG_DR4_LXR_CIS: Attagene CIS-FACTORIAL HepG2 Assay for human Liver X Receptor (LXR), DR4 submotif (AID 2282929). The settings on record: HepG2 Attagene DR4 cis-reporter, mRNA transcription; actives raise or lower the signal. The method, boiled down: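 HepG2 cells were transiently transfected with multiple cis-regulated reporter units and dosed for 24 hours. The DR4 reporter mRNA was quantified by RT-PCR, 6-FAM labelling and capillary electrophoresis. Bidirectional fits used DMSO as baseline.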

Assay [2] has as its target Aryl hydrocarbon receptor (Homo sapiens) (UniProt P35869). Kind of assay: ATG_Ahr_CIS: Attagene CIS-FACTORIAL HepG2 Assay for human Aryl Hydrocarbon Receptor (Ahr) (AID 2282930). Conditions: HepG2 AhR cis-factorial reporter transcription; actives raise or lower the signal. The method, boiled down: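 Transient MRTU transfection of HepG2 → 24 h compound exposure → total RNA, oligo(dT) RT → PCR, 6-FAM extension, HpaI cut → CE fluorescence. DMSO = baseline; bidirectional curve fit.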

The nature of assay [3]: ATG_AP_1_CIS: Attagene CIS-FACTORIAL HepG2 Assay for human Activator Protein 1 (AP-1) (AID 2282931). Conditions: HepG2 Attagene cis-factorial AP-1 reporter mRNA; actives raise or lower the signal. The method, boiled down: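 HepG2 cells transiently transfected with cis-element-driven reporter transcription units, dosed for 24 hours. Reporter mRNA measured by RT-PCR, 6-FAM labelling, HpaI digestion and capillary electrophoresis. Bidirectional fitting against DMSO baseline.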

A short description of assay [4]: ATG_AP_2_CIS: Attagene CIS-FACTORIAL HepG2 Assay for human Activator Protein 2 (AP-2) (AID 2282932). The settings on record: HepG2 AP-2 cis-reporter, Attagene transcription factor profiling; actives raise or lower the signal. Put shortly:
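Endogenous transcription factor activity is reported through transfected multiplex reporter constructs in HepG2, after 24 h of compound exposure. Transcripts were quantified by RT-PCR and capillary electrophoresis of fluorescent fragments. Bidirectional fit against DMSO.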

Assay [5] in a line: ATG_BRE_CIS: Attagene CIS-FACTORIAL HepG2 Assay for human Bone Morphogenetic Protein (BMP) Response Element (BRE) (AID 2282933). The settings on record: HepG2 BMP response element reporter, Attagene transcription factor profiling; actives raise or lower the signal. Put shortly: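 A HepG2 multiplex reporter system measured inducible reporter mRNA 24 h post-dosing. Detection: RT-PCR, 6-FAM primer extension, HpaI digestion, capillary electrophoresis. Activity fitted bidirectionally relative to DMSO.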

Assay [6] deals with Retinoic acid receptor alpha (Homo sapiens) (UniProt P10276). Description: ATG_DR5_RAR_CIS: Attagene CIS-FACTORIAL HepG2 Assay for human Retinoic Acid Receptor Alpha (RARE), DR5 submotif (AID 2282934).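 As to AC50: reporter responds to endogenous RAR alpha beta and gamma in HepG2 not RARA alone.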 Conditions: HepG2 Attagene cis-factorial RARE DR5 reporter, mRNA; actives raise or lower the signal. Put shortly:
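Transient MRTU transfection of HepG2; 24 h compound treatment; TriZol RNA, oligo(dT) RT, PCR, FAM labelling, capillary electrophoresis. Bidirectional fit vs DMSO. Endogenous TF activity at DR5 RARE.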

Assay [7] addresses Transcription factor E2F1 (Homo sapiens) (UniProt Q01094). Kind of assay: ATG_E2F_CIS: Attagene CIS-FACTORIAL HepG2 Assay for human E2F Transcription Factor 1 (AID 2282935). The settings on record: HepG2 Attagene cis-reporter, E2F reporter RNA transcripts; actives raise or lower the signal. Put shortly: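 Gain or loss of reporter transcript, fitted against DMSO, reflects E2F1-driven transcription. Transiently transfected HepG2 dosed 24 h before RNA isolation. Quantified by fluorescent RT-PCR products separated by capillary electrophoresis.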

A short description of assay [8]: ATG_E_Box_CIS: Attagene CIS-FACTORIAL HepG2 Assay for human Enhancer Box (E-box) (AID 2282936). Conditions: HepG2 E-box cis-reporter transcription, actives raise or lower the signal. Put shortly:
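E-box-driven reporter transcripts measured in transiently transfected HepG2 after 24 h exposure: RNA reverse-transcribed, PCR-amplified, fluorescently labelled, digested and resolved by capillary electrophoresis. Gain or loss relative to DMSO.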

Assay [9] in a line: ATG_EGR_CIS: Attagene CIS-FACTORIAL HepG2 Assay for human Early Growth Response 1 (EGR1) (AID 2282938). The settings on record: HepG2 Attagene CIS-FACTORIAL EGR reporter mRNA; actives raise or lower the signal. The method, boiled down: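 HepG2 cells transiently transfected with cis-element-driven multiplexed reporter units, dosed for 24 h. EGR1-element reporter mRNA quantified by RT-PCR, 6-FAM labelling, HpaI digestion and capillary electrophoresis; bidirectional fit versus DMSO.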

Assay [10] in a line: ATG_ERE_CIS: Attagene CIS-FACTORIAL HepG2 Assay for Estrogen Response Element (ERE) (AID 2282940). Conditions: HepG2 ERE cis-reporter, Attagene RNA transcript; actives raise or lower the signal. Put shortly:
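Human liver cells (HepG2) bearing transiently transfected, promoter-regulated reporter units were exposed 24 h. Reporter mRNA induction was detected by capillary electrophoresis of labelled RT-PCR products and fitted bidirectionally to DMSO.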

Assay [11] can be described thus: ATG_Ets_CIS: Attagene CIS-FACTORIAL HepG2 Assay for human Erythroblast Transformation Specific (ETS) (AID 2282941). Conditions: HepG2 ETS cis-reporter transcription, actives raise or lower the signal. Put shortly: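 RT-PCR/capillary electrophoresis fluorescence read-out of reporter mRNA; HepG2 transient multi-reporter transfection; 24 h compound exposure; gain or loss of signal fitted bidirectionally relative to DMSO.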

In assay [12] the target is Hepatocyte nuclear factor 3-beta (Homo sapiens) (UniProt Q9Y261). Kind of assay: ATG_FoxA2_CIS: Attagene CIS-FACTORIAL HepG2 Assay for human Forkhead box A2 (FOXA2) (AID 2282942). The settings on record: HepG2 cis-reporter transcription factor activity, 24 h; actives raise or lower the signal. The method, boiled down:
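HepG2 transiently transfected with a multiplexed cis-promoter reporter library read endogenous FOXA2 activity. After 24 h compound exposure, reporter mRNA was quantified by RT-PCR, HpaI digestion and capillary electrophoresis. Bidirectional fit against DMSO.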

Assay [13] can be described thus: ATG_FoxO_CIS: Attagene CIS-FACTORIAL HepG2 Assay for human Forkhead box O (FoxO) (AID 2282943). The settings on record: HepG2 Attagene cis-reporter, FoxO element, mRNA; actives raise or lower the signal. Put shortly:
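HepG2, transient MRTU transfection (cis element, endogenous TFs). Dose 24 h. TriZol RNA → oligo(dT) RT → PCR → 6-FAM primer extension → HpaI cut → CE. Gain/loss vs DMSO.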

Assay [14] can be described thus: ATG_GATA_CIS: Attagene CIS-FACTORIAL HepG2 Assay for human GATA Binding Protein (AID 2282944). Conditions: HepG2 GATA cis-element reporter, Attagene multiplex mRNA; actives raise or lower the signal. Put shortly:
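Transfected cis-reporter HepG2 cells were treated with chemicals for 24 hours. Total RNA was then converted to cDNA, amplified with reporter-specific primers and analysed by fluorescent capillary electrophoresis, using DMSO-treated wells as baseline.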

A short description of assay [15]: ATG_GLI_CIS: Attagene CIS-FACTORIAL HepG2 Assay for human Zinc Finger Protein GLI1 (AID 2282945). Conditions: HepG2, Attagene cis-factorial reporter mRNA, GLI element; actives raise or lower the signal. Put shortly:
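Bidirectional curve fits relative to DMSO, using reporter mRNA levels from RT-PCR plus capillary electrophoresis. Cells were HepG2 transiently carrying cis-regulated reporter constructs, harvested 24 h after dosing.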

Assay [16] concerns the target Bile acid receptor (Homo sapiens) (UniProt Q96RI1). Kind of assay: ATG_IR1_CIS: Attagene CIS-FACTORIAL HepG2 Assay for human Nuclear Receptor Subfamily 1 Group H Member 4 (NR1H4), IR1 submotif (AID 2282946). The settings on record: IR1 reporter transcription, actives raise or lower the signal. The method, boiled down:
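HepG2 cells transiently transfected with multiplexed cis-element reporter units read endogenous transcription factor activity. After 24 h compound exposure, reporter mRNA was quantified by RT-PCR, fluorescent labelling, HpaI digestion and capillary electrophoresis; bidirectional fitting versus DMSO baseline.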

A short description of assay [17]: ATG_ISRE_CIS: Attagene CIS-FACTORIAL HepG2 Assay for human Interferon Regulatory Factor 1 (IRF1) binding to an Interferon-Stimulated Response Element (ISRE) (AID 2282948). The settings on record: HepG2 ISRE cis-reporter (Attagene), mRNA transcription readout; actives raise or lower the signal. The method, boiled down: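 Read-out: fluorescent RT-PCR products resolved by capillary electrophoresis, reporting endogenous transcription factor activity via ISRE-driven reporter mRNA in transfected HepG2 cells dosed for 24 h; gain or loss fitted relative to DMSO.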

A short description of assay [18]: ATG_M_61_CIS: Attagene CIS-FACTORIAL HepG2 Assay for M61 Transcription Factor (Internal Marker) (AID 2282937). Conditions: HepG2 Attagene CIS-FACTORIAL M61 internal marker reporter; actives raise or lower the signal. Put shortly: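 HepG2 cells transiently transfected with multiplexed cis-promoter reporter units reporting endogenous transcription factor activity, measured 24 h after dosing. Reporter mRNA quantified by RT-PCR and capillary electrophoresis; bidirectional fit against DMSO baseline.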

The nature of assay [19]: ATG_M_19_CIS: Attagene CIS-FACTORIAL HepG2 Assay for M19 Transcription Factor (Internal Marker) (AID 2282939). The settings on record: HepG2 Attagene CIS-FACTORIAL M19 internal marker reporter; actives raise or lower the signal. Put shortly: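 Chemical-treated HepG2 (24 h) with MRTU constructs; reporter transcripts detected by fluorescent RT-PCR fragment analysis on capillary electrophoresis. Internal background marker, DMSO as baseline.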

Assay [20] is described as follows: ATG_GRE_CIS: Attagene CIS-FACTORIAL HepG2 Assay for human Glucocorticoid Response Elements (GRE) (AID 2282947). The settings on record: HepG2 GRE cis-reporter, Attagene multiplex mRNA; actives raise or lower the signal. Put shortly:
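Reporter transcripts read by RT-PCR with capillary electrophoresis fluorescence after a 24 h chemical exposure of HepG2 cells transiently transfected with multiple cis-element reporter units. Gain or loss fitted against DMSO.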

Each structure is given as a SMILES string. Active and inactive are the calls of the source. The calls were made as follows: active = hit-call score of the fitted dose curve at least 0.9, where 1 is the maximum; inactive = score below 0.9.

Chain of Bile acid receptor (Homo sapiens) (Q96RI1 whole entry, looked up): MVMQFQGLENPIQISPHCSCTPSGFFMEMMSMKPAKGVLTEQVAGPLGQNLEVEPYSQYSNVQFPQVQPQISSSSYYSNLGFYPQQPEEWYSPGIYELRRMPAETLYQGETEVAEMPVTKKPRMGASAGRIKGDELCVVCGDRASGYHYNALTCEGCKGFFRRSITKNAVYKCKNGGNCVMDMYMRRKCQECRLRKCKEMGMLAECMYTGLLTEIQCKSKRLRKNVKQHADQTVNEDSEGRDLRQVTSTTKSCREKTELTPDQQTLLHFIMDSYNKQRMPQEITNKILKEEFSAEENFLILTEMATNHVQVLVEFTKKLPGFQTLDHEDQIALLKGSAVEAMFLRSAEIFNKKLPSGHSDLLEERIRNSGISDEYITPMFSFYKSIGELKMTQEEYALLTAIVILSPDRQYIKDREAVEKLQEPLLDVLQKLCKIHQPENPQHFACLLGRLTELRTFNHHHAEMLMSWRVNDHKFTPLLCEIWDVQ
Chain of Retinoic acid receptor alpha (Homo sapiens) (P10276 whole entry, looked up): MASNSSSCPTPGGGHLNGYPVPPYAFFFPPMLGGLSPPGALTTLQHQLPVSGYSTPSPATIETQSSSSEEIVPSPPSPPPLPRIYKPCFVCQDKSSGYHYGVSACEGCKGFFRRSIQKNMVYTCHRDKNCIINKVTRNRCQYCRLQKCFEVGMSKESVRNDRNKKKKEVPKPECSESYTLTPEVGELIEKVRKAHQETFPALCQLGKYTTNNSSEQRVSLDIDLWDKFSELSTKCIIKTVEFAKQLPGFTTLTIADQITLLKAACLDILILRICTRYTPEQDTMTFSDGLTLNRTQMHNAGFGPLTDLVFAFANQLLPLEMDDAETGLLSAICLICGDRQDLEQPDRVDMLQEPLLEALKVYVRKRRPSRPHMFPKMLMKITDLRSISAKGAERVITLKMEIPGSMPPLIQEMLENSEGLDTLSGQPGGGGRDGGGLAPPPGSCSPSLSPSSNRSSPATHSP
Chain of Aryl hydrocarbon receptor (Homo sapiens) (P35869 whole entry, looked up): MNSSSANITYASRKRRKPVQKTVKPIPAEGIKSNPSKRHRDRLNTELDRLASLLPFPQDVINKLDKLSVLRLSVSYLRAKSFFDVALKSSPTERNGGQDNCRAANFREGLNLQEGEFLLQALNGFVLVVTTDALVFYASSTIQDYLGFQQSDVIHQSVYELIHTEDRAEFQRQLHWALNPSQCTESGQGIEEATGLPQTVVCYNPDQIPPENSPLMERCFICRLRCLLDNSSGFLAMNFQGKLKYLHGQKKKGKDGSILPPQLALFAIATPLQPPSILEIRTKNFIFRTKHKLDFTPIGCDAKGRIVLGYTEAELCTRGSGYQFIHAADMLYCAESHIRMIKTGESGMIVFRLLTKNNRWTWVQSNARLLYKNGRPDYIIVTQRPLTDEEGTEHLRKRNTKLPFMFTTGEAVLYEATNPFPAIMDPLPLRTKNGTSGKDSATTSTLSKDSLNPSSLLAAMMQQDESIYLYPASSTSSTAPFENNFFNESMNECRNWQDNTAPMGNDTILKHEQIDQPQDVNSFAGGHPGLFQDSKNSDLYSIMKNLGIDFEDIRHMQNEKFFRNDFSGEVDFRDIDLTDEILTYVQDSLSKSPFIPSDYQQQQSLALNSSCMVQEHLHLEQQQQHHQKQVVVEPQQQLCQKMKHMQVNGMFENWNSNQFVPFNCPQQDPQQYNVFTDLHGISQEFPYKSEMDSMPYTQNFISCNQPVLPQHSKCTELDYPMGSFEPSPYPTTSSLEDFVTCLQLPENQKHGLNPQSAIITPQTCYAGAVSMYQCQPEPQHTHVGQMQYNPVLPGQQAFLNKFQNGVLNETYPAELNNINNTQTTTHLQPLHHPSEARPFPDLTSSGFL
Chain of Transcription factor E2F1 (Homo sapiens) (Q01094 whole entry, looked up): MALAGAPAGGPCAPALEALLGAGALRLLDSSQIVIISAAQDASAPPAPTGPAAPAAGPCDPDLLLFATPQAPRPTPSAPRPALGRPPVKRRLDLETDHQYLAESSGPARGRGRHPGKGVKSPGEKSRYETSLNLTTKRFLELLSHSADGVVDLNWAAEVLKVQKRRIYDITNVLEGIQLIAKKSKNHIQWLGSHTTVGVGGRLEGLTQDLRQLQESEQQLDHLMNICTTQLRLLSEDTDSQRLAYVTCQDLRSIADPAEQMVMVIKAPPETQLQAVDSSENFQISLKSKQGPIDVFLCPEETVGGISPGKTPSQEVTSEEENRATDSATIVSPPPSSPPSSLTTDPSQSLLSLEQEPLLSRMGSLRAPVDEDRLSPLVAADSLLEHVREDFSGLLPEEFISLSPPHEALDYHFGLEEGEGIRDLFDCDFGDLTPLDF
Chain of Hepatocyte nuclear factor 3-beta (Homo sapiens) (Q9Y261 whole entry, looked up): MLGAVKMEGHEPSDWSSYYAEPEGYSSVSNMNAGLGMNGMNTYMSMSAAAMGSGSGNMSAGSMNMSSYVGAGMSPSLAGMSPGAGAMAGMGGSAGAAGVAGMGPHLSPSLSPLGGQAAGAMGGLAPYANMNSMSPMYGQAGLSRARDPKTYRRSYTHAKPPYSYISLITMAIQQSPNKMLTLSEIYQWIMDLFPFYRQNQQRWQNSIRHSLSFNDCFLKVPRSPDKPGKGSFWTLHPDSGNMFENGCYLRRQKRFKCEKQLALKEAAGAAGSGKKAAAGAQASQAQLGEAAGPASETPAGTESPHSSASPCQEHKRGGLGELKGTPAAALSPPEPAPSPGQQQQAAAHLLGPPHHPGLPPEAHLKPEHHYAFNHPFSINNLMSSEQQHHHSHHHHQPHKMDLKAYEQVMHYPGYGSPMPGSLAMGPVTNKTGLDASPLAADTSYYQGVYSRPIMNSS

In the case of `CCOC(=O)OC1=C(c2cc(C)ccc2C)C(=O)NC12CCC(OC)CC2` (centres undefined), the outcome in assay [1], in [2], in assay [3], in assay [4], in [5] and in [6] was inactive. For the same molecule, the result in assay [7], in [8], in [9], in assay [10], in assay [11] and in [12] was inactive. For the same molecule, the call in assay [13], in assay [14], in assay [15], in assay [16] and in assay [17] was inactive.

With `CCOP(=S)(OCC)Oc1ccc(Cl)cc1Cl`, the molecule was called inactive in [1], in assay [2], in assay [3], in [4], in assay [5] and in assay [6]. In addition, the call in assay [7], in [8], in [18], in assay [19], in assay [12] and in [13] was inactive. Moreover, the molecule was classed as inactive in [14], in assay [15] and in assay [17].

As usually defined, the AC50 is the concentration giving half of the maximal activity seen. On to `C[C@@H]1O[C@@H](O[C@H]2C[C@@H](O)[C@]3(CO)[C@H]4[C@H](O)C[C@]5(C)[C@@H](C6=CC(=O)OC6)CC[C@]5(O)[C@@H]4CC[C@]3(O)C2)[C@H](O)[C@H](O)[C@H]1O`, for which the AC50 in assay [1] is 207 nM (active); in assay [3], 215 nM (active); in [4], 119 nM (active); in assay [6], 155 nM (active); in assay [11], 221 nM (active); in [13], 233 nM (active). Besides, the AC50 is 71.6 nM (active) in [14], 287 nM (active) in assay [20] and 279 nM (active) in assay [17]. Besides, the call in [2], in assay [5], in assay [7], in assay [8], in assay [18] and in assay [19] was inactive. The molecule was classed as inactive in [10], in [12], in assay [15] and in assay [16].

For `Fc1cccc(Cl)c1CCl`, the result in assay [1], in assay [2], in assay [3], in assay [4], in assay [5] and in assay [6] was inactive. Also, the result in [7], in [8], in assay [18], in assay [19], in assay [10] and in assay [11] was inactive. Further, the result in assay [13], in assay [14], in assay [15], in assay [16], in assay [20] and in assay [17] was inactive.
